Screens from PubChem BioAssay.
Eya2 inh: blocks the phosphatase activity of human Eya2; recombinant Eya2, OMFP fluorescence dephosphorylation (OMFP is methylfluorescein phosphate); O00167; 330,000 tested, 0.006% active; Potency, µM (top dose mostly 76.9 µM), without a hit: at the top dose activity, negative = inhibition, actives largely listed as inhibitors; note: potency is the fitted concentration of half-maximal effect; % is set by controls: 0 for no effect and ±100 for the full control effect
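Eya2 (0.2 uM) preincubated 10 min at ambient with compound, then OMFP substrate added at 50 uM; 10 min reaction in 50 mM HEPES pH 7.5, 50 mM NaCl, 5 uM MgCl2, 0.05% BSA, 1 mM DTT. Fluorescence read at Ex 485/Em 525 nm.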
USP2a inh: blocks human ubiquitin-specific protease USP2a; Potency, µM (doses to about 38.3 µM), inactives show top-dose activity change, negative = inhibition, actives largely listed as inhibitors; 330,000 tested, 0.01% active; USP2 core, Ub-CHOP2 coupled fluorogenic reporter, 485/531;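 note: potency is the fitted concentration of half-maximal effect; plate controls were DMSO wells for no effect and full inhibition by NEM control for full effect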
Target sequence (O75604 whole entry, looked up): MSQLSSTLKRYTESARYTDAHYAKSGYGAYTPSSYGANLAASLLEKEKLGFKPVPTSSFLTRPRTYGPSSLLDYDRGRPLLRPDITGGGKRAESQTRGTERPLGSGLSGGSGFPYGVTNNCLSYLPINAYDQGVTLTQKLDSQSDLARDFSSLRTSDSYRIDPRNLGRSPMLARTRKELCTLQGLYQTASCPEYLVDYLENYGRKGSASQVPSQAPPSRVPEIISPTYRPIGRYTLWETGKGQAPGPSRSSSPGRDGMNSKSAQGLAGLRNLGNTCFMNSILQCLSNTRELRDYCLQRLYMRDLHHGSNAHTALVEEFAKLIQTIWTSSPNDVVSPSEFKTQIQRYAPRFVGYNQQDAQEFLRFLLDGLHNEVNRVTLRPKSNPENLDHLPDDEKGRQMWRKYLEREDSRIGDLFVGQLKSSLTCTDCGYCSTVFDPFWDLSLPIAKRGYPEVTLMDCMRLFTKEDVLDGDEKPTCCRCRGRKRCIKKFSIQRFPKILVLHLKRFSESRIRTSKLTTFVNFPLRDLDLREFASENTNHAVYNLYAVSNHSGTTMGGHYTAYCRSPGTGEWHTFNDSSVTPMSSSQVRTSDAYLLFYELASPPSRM
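Deubiquitinase activity read as fluorescence (485/531 nm) after Ub-CHOP2 cleavage activates the enterokinase reporter on its substrate; USP2 core 10nM, Ub-CHOP2 and substrate 25nM each, 30min compound preincubation then 60min RT; data normalized to NEM, curves fitted.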
D1 antag: human D1 dopamine receptor antagonism | 360,000 tested, 3.2% active | activity change, negative = inhibition, % at 10 µM | P21728 | HEK293 TREx D1 cells, calcium flux, dopamine EC80; active compounds read low; in the data active = activity change below about -30%; note: % is set by controls: 0 for no effect and ±100 for the full control effect
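Compound effects on dopamine-evoked calcium signalling were measured in tetracycline-induced HEK293 Trex D1 cells. Dopamine at EC80 followed a 180 s compound pre-read, and fluorescence was tracked kinetically for 180 s more.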
GALK inhibitor: blocks human galactokinase activity | P51570 | Purified GALK, Kinase-Glo residual ATP luminescence | Potency, µM (doses to about 57.5 µM), inactives show at the highest dose activity change, negative = inhibition, usual class: inhibitors | 270,000 tested, 0.007% active | AID 1868; note: potency is the fitted concentration of half-maximal effect; % is set by controls: 0 for no effect and ±100 for the full control effect
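Galactose (100 uM) and ATP (35 uM) were turned over by 5 nM GALK for 1 h at RT. Kinase-Glo Plus then converted the remaining ATP into a luminescent signal.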
D1 ag: activates the human D1 dopamine receptor. activation, % at 2 µM. P21728. HEK293 T-REx D1 cells, calcium flux, agonist mode. 360,000 tested, 1% active; in the data active = activation above about 30%; note: 0% is about no effect
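Inducible HEK293 T-REx D1 cells, force-coupled to calcium signalling, were plated at 4000 cells/well with tetracycline and held overnight at 30 C. After no-wash calcium dye loading, compound-evoked calcium rise over 180 s flagged agonists.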
D1 potentiator: human D1 dopamine receptor positive modulation; potentiation, % at 10 µM; HEK293 TREx D1 cells, calcium flux, dopamine EC20 potentiation; 360,000 tested, 0.036% active; in the data active = potentiation above about 30%; note: 0% is about no effect
* marks the source's active call; other numbers are inactive results; u = inconclusive; x = not tested or not shown; ! = not active in a repeat; [ ] = dose if it differs, or a comment. Sampled rows, rich in hits. Any-hit rate of the full collection: about 3.9%. Unless noted, calls come from the whole dose curve; as a rule, active = well fitted inhibition curve with a large enough effect; inconclusive = small, poorly fitted or top-dose-only effect, or effect the other way; inactive = flat fitted curve, though single readings scatter.

SMILES | Eya2 inh | USP2a inh | D1 antag | GALK inhibitor | D1 ag | D1 potentiator
CCOC(=O)C1CCN(Cc2ccc(O)c3ncccc23)CC1 | 1.5% | 1.0% | -42.1* | -1.2% | 0.4 | -1.0
Cc1ccc(N(C)S(=O)(=O)c2cccc(C(=O)Nc3ccc(N4CCOCC4)cc3)c2)cc1 | -1.9% | -9.6% | -39.3* | x | 3.4 | -7.3
Cc1ccc(C)c(Cn2c(=O)n(CC3CCC(C(=O)N4CCOCC4)CC3)c(=O)c3sccc32)c1 (configuration not stated) | x | x | -8.6 | x | 2.1 | -3.5
Cc1ccccc1N1C(=O)c2cccc3c(N(C)CCO)ccc(c23)C1=O | -5.1%[15.4 µM] | u | -7.1 | 1.6% | 85.6* | -8.0
CC(=O)Nc1ccc(NC(=O)c2ccc3c(c2)CCN3S(=O)(=O)c2ccc(Cl)cc2)cc1 | x | x | -11.2 | x | 2.1 | 0.3
CCOC(=O)c1c(-c2ccccc2)oc2ccc(OCC(O)CNCCN(C)C)cc12 (configuration not stated) | -20.0% | 0.2% | -48.4* | 4.8% | 45.0* | -7.7
CN(Cc1ccccc1)C(=O)COC(=O)c1ccccc1NS(=O)(=O)c1cccc(N)c1 | -6.4% | -5.1% | -31.7* | 1.3% | 5.6 | -6.4
CCCCOc1ccc(S(=O)(=O)Nc2ccc(-c3ccc(N4CCCCC4)nn3)cc2)cc1 | x | x | -9.3 | x | 8.5 | 2.4
Cn1nnnc1SCCCNCc1cccc(OCc2ccccc2F)c1 | x | x | -3.7 | x | 45.1* | -0.8
COc1ccccc1N1C(=O)c2cccc3c(C(=O)O)ccc(c23)C1=O | 18.2% | 4.8% | -20.5 | 3.6% | 1.4 | -3.3
Cc1ccc(NC(=O)c2cnn(-c3ccc(C)c(C)c3)c2C2CCN(C(=O)OC(C)(C)C)CC2)c(C)c1 | x | x | -2.1 | x | 3.5 | -2.4
COc1ccc(C(=O)Nc2ccc(Nc3ccccc3)cc2)cc1OC | 10.1% | 2.9% | -36.6* | 4.5% | -0.6 | -10.3
Cc1cccc(NC(=O)N2CC(=O)Nc3sc4c(c3C2c2ccccc2)CCCC4)c1C (configuration not stated) | x | x | 2.4 | x | -1.9 | 0.3
O=C(O)c1ccc(-c2ccc(/C=N/Nc3ccc([N+](=O)[O-])cc3)o2)cc1 | 2.2% | -1.5% | 5.4 | x | 150.5* | 0.0
CCOC(=O)c1[nH]c(C)c(C(=O)NCc2ccccc2Cl)c1C | x | x | 9.7 | x | 7.4 | 1.2
COc1ccc(NC(=O)C(OC(=O)CNC(=O)c2ccccc2)c2ccccc2)c(C)c1 (configuration not stated) | x | x | -47.6* | x | 2.2 | 4.3
Cc1ccc(-n2c(Cc3ccccc3)nnc2SCc2nc(-c3cccs3)no2)cc1C | x | x | -18.5 | x | 14.0 | -1.8
CN(C(=O)c1cc2n(n1)C(C(F)(F)F)CC(c1ccco1)N2)c1ccccc1 (configuration not stated) | 26.0% | -1.4% | -50.5* | -1.9% | -0.4 | -5.0
Cc1ccc(NS(=O)(=O)c2ccc3[nH]c4c(c3c2)CCCCC4)cc1 | x | x | 4.5 | x | 1.9 | -4.0
CC(C)(CNC(=S)NCCc1ccccc1)CNC(=S)NCCc1ccccc1 | -7.7% | -1.1% | -30.1* | 3.2% | 15.0 | -7.4
CC(OC(=O)c1c2c(nc3ccccc13)/C(=C\c1ccc3c(c1)OCO3)CCC2)C(=O)Nc1ccc(S(N)(=O)=O)cc1 (configuration not stated) | 2.2% | -0.7% | -5.2 | -2.6% | 17.4 | 1.8
CCCOc1ccc(Oc2nc(NCC(C)C)nc(N3CCOCC3)n2)nn1 | x | x | 16.3 | x | 0.2 | -0.7
CN1CCN(c2ccc(S(=O)(=O)N3CCCCC3)cc2NC(=O)c2ccc(C#N)cc2)CC1 | 0.4% | -1.0% | -44.6* | 1.1% | 0.7 | -2.3
COc1ccccc1N=C1NC(=O)/C(=C/c2ccc(N(C)C)cc2)S1 | u | 7.6% | -22.1 | 8.4% | 108.1* | -7.0
COc1cccc(CNC(=O)C2CCN(S(=O)(=O)c3c(C)noc3/C=C/c3cccs3)CC2)c1 | x | x | 11.1 | x | 5.7 | 4.8
SMILES | Eya2 inh | USP2a inh | D1 antag | GALK inhibitor | D1 ag | D1 potentiator
COc1ccc(OC)c(NCc2cccn2-c2nnc(N3CCC(C)CC3)s2)c1 | x | x | 14.2 | x | 0.5 | -5.7
Cc1ccc(/C=C2\CCC3=C2OC(N)=C(C#N)C3c2ccc(C)cc2)cc1 (configuration not stated) | 13.9% | 12.7% | -56.5* | 2.6% | 135.4* | -5.2
CCc1ccc2ncc(S(=O)(=O)c3ccc(Cl)cc3)c(N3CCN(CC)CC3)c2c1 | x | x | -7.9 | x | -0.5 | -6.9
CCOc1ccc(Br)cc1/C=N/O | x | x | 5.3 | 8.0% | 1.6 | -0.7
CCC(C)NC(=O)Cn1c(=O)n(Cc2ccc(C(=O)NCCCOC)cc2)c(=O)c2ccccc21 (configuration not stated) | x | x | -15.7 | x | 0.7 | 1.5
Cc1nn(-c2ccccc2)c2sc(C(=O)Nc3ccccc3Br)cc12 | x | x | 19.0 | x | 8.0 | -4.7
CCNC(=O)C/C(C)=N/NC(=O)C1CCCCC1 | -0.7% | -0.8% | -2.1 | 0.5% | 4.0 | -6.8
CCCCn1nc(-c2ccccc2)c2nc3ccccc3nc21 | 1.7% | 1.0% | -8.4 | 3.0% | 50.8* | 2.0
CN(C)C=Nc1c(Br)cc(Br)c2nonc12 | 20.2% | 9.3% | -74.3* | -1.0% | 415.5* | 6.5
O=C(O)CP(=O)(O)O | 4.1% | -0.5% | -37.9* | -3.1% | -0.2 | -2.2
CC(=O)c1ccc(NC(=O)CSc2nc(=O)n(Cc3ccccn3)c3c2CCC3)cc1 | x | x | x | x | -3.0 | -1.1
CCc1cccc(C)c1NC(=O)CSc1nc2ccccc2n1CC(=O)N(C)C | 7.4% | -1.5% | -35.2* | 1.7% | -0.1 | -1.9
Cc1ccc(NC(=O)CC2Sc3ccc(C(F)(F)F)cc3NC2=O)cc1 (configuration not stated) | x | x | -8.4 | x | 4.4 | 0.5
COc1cc(NC(=O)CCS(=O)(=O)c2ccc3c(c2)CC(=O)N3C)cc(OC)c1OC | x | x | -77.0* | x | 4.5 | -5.3
CCCC1CCC(C(=O)Nn2cnc3ccccc3c2=O)CC1 (configuration not stated) | -6.9% | -0.4% | 13.4 | -0.8% | -3.7 | 3.7
Cc1ccc(S(=O)(=O)CCC(=O)OC(C)C(=O)NC2CCCCC2C)cc1 (configuration not stated) | 14.8% | -0.5% | -42.2* | x | 2.2 | -0.8
CCCCN(CCCC)C(=O)c1cc2c(=O)n3ccccc3nc2s1 | x | x | 7.5 | x | -1.4 | 6.2
Cc1ccccc1Nc1cc(C)c2c(O)cccc2n1 | -4.6% | -2.3% | -15.4 | x | 9.1 | -9.4
CN(C)c1nc(Cl)nc(NCCOc2ccccc2)n1 | -2.1% | 1.2% | 15.4 | x | 80.5* | -8.0
O=C(C1CCCN(S(=O)(=O)c2cccc3cccnc23)C1)N1CCN(c2ccc(F)cc2)CC1 (configuration not stated) | 5.6% | 3.0% | -36.4* | 1.3% | 1.0 | -2.6
